Several values for one entry are separate records, joined by “and”; a condition that tells them apart may be missing. Equal values may be shown once. Among all 5,500 compounds or so, about 2,000 (36%) were called active. About 18% were inconclusive and are not listed. No stated cut-off is given here; in the data, active means normalized growth mostly below about 0.91 (no sharp cut-off); inconclusive means no clear call, values can overlap the other calls; inactive means mostly above about 0.92. Some of the results follow. Where a SMILES comes first, the peptide text is derived from it. The star is where a group is joined. For = O=C*
Assay: chemical genetic growth profiling, strain panel (AID 1159580);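 further: tested at 20 µM; growth read once vehicle control cultures reached saturation at 30 °C; 1 = growth at the plate median or of vehicle wells; lower values mean less growth of the strain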
Settings: growth OD

Measured: normalized growth

CSCCC(NC=O)C(=O)NC(Cc1ccccc1)C(=O)O (stereo not drawn) (For-Met-Phe-OH; configuration not given here)
inactive: S. cerevisiae deletion strains, locus YAL013W, strain DEP1, hits give low values 1.02 | S. cerevisiae deletion strains, locus YBR021W, strain FUR4, hits give low values 1.04 | S. cerevisiae deletion strains, locus YBR229C, strain ROT2, hits give low values 1.01 | S. cerevisiae deletion strains, locus YCL029C, strain bik1, hits give low values 1.03 | S. cerevisiae deletion strains, locus YDL035C, strain GPR1, hits give low values 1.03 | S. cerevisiae deletion strains, locus YDL074C, strain BRE1, hits give low values 1.02 | S. cerevisiae deletion strains, locus YDL101C, strain DUN1, hits give low values 1.01 | S. cerevisiae deletion strains, locus YDL134C, strain PPH21, hits give low values 1.03 | S. cerevisiae deletion strains, locus YDL185W, strain tfp1, hits give low values 1.02 | S. cerevisiae deletion strains, locus YDL192W, strain arf1, hits give low values 1.02 | S. cerevisiae deletion strains, locus YDR101C, strain arx1, hits give low values 0.998 | S. cerevisiae deletion strains, locus YDR150W, strain NUM1, hits give low values 1.01 | S. cerevisiae deletion strains, locus YDR162C, strain NBP2, hits give low values 1.01 | S. cerevisiae deletion strains, locus YDR318W, strain mcm21, hits give low values 1.02 | S. cerevisiae deletion strains, locus YDR388W, hits give low values 1.02 | S. cerevisiae deletion strains, locus YDR502C, strain sam2, hits give low values 1.01 | S. cerevisiae deletion strains, locus YEL061C, strain CIN8, hits give low values 1.01 | S. cerevisiae deletion strains, locus YER110C, hits give low values 1.02 | S. cerevisiae deletion strains, locus YER155C, strain BEM2, hits give low values 1 | S. cerevisiae deletion strains, locus YER167W, strain BCK2, hits give low values 1 | S. cerevisiae deletion strains, locus YGL078C, strain dbp3, hits give low values 1.01 | S. cerevisiae deletion strains, locus YGL086W, strain mad1, hits give low values 1 | S. cerevisiae deletion strains, locus YGL248W, strain PDE1, hits give low values 1 | S. cerevisiae deletion strains, locus YGR135W, strain pre9, hits give low values 1.02 | S. cerevisiae deletion strains, locus YGR229C, strain SMI1, hits give low values 1.02 | S. cerevisiae deletion strains, locus YGR252W, strain gcn5, hits give low values 1.03 | S. cerevisiae deletion strains, locus YHR030C, strain SLT2, hits give low values 1.01 and 1.07 | S. cerevisiae deletion strains, locus YHR079C, strain IRE1 (second series), hits give low values 1.02 | S. cerevisiae deletion strains, locus YHR079C, strain IRE1, hits give low values 1.04 | S. cerevisiae deletion strains, locus YHR094C, strain hxt1, hits give low values 1.02 | S. cerevisiae deletion strains, locus YHR129C, strain ARP1, hits give low values 1 | S. cerevisiae deletion strains, locus YHR200W, strain rpn10, hits give low values 1.03 | S. cerevisiae deletion strains, locus YIL066C, strain RNR3, hits give low values 1.01 | S. cerevisiae deletion strains, locus YIL073C, strain SPO22, hits give low values 1.08 | S. cerevisiae deletion strains, locus YIL125W, strain kgd1, hits give low values 1.01 | S. cerevisiae deletion strains, locus YIR030C, strain dcg1, hits give low values 1.01 | S. cerevisiae deletion strains, locus YJL095W, strain BCK1, hits give low values 1 and 1.06 | S. cerevisiae deletion strains, locus YJL134W, strain LCB3, hits give low values 1 | S. cerevisiae deletion strains, locus YJL168C, strain set2, hits give low values 1.01 | S. cerevisiae deletion strains, locus YJL187C, strain SWE1 (second series), hits give low values 1.01 | S. cerevisiae deletion strains, locus YJR043C, strain POL32, hits give low values 1.01 | S. cerevisiae deletion strains, locus YJR066W, strain TOR1, hits give low values 1.01 | S. cerevisiae deletion strains, locus YKL009W, strain mrt4, hits give low values 1.02 | S. cerevisiae deletion strains, locus YKL068W, hits give low values 1.01 | S. cerevisiae deletion strains, locus YKL085W, strain MDH1 (second series), hits give low values 1.01 | S. cerevisiae deletion strains, locus YKL085W, strain MDH1, hits give low values 1.01 | S. cerevisiae deletion strains, locus YKL190W, strain CNB1, hits give low values 1.01 | S. cerevisiae deletion strains, locus YKR001C, strain vps1, hits give low values 1.02 | S. cerevisiae deletion strains, locus YLR039C, strain RIC1, hits give low values 1.06 | S. cerevisiae deletion strains, locus YLR058C, strain SHM2, hits give low values 1.01 | S. cerevisiae deletion strains, locus YLR102C, strain apc9, hits give low values 1.02 | S. cerevisiae deletion strains, locus YLR113W, strain HOG1, hits give low values 0.978 | S. cerevisiae deletion strains, locus YLR262C, strain YPT6, hits give low values 1.04 | S. cerevisiae deletion strains, locus YLR268W, strain sec22, hits give low values 1.02 | S. cerevisiae deletion strains, locus YLR330W, strain CHS5, hits give low values 1.01 | S. cerevisiae deletion strains, locus YLR342W, strain FKS1 (second series), hits give low values 1.03 | S. cerevisiae deletion strains, locus YLR371W, strain rom2, hits give low values 1.02 | S. cerevisiae deletion strains, locus YLR418C, strain cdc73, hits give low values 1.06 | S. cerevisiae deletion strains, locus YML016C, strain PPZ1, hits give low values 0.999 | S. cerevisiae deletion strains, locus YML032C, strain rad52, hits give low values 1.02 | S. cerevisiae deletion strains, locus YML124C, strain tub3, hits give low values 1.01 | S. cerevisiae deletion strains, locus YMR078C, strain ctf18, hits give low values 1.01 | S. cerevisiae deletion strains, locus YMR223W, strain ubp8, hits give low values 1.02 | S. cerevisiae deletion strains, locus YMR263W, strain SAP30, hits give low values 1.01 | S. cerevisiae deletion strains, locus YMR307W, strain GAS1, hits give low values 1.04 | S. cerevisiae deletion strains, locus YNL067W, strain RPL9B, hits give low values 1.02 | S. cerevisiae deletion strains, locus YNL128W, strain TEP1, hits give low values 1.04 | S. cerevisiae deletion strains, locus YNL183C, strain NPR1, hits give low values 0.989 | S. cerevisiae deletion strains, locus YNL233W, strain BNI4, hits give low values 1 | S. cerevisiae deletion strains, locus YNL250W, strain rad50, hits give low values 1.01 | S. cerevisiae deletion strains, locus YNL271C, strain bni1, hits give low values 1.02 | S. cerevisiae deletion strains, locus YNL298W, strain CLA4, hits give low values 1.03 | S. cerevisiae deletion strains, locus YNL307C, strain MCK1, hits give low values 1.03 | S. cerevisiae deletion strains, locus YNL322C, strain KRE1, hits give low values 1.01 | S. cerevisiae deletion strains, locus YNR052C, strain pop2, hits give low values 1.02 | S. cerevisiae deletion strains, locus YOL006C, strain TOP1, hits give low values 0.99 | S. cerevisiae deletion strains, locus YOL012C, strain htz1 0.63 | S. cerevisiae deletion strains, locus YOL147C, strain pex11, hits give low values 1.03 | S. cerevisiae deletion strains, locus YOR061W, strain CKA2, hits give low values 1 | S. cerevisiae deletion strains, locus YOR069W, strain VPS5, hits give low values 1.01 | S. cerevisiae deletion strains, locus YOR136W, strain idh2, hits give low values 1.02 | S. cerevisiae deletion strains, locus YOR144C, strain elg1, hits give low values 1.01 | S. cerevisiae deletion strains, locus YOR184W, strain ser1, hits give low values 1.02 | S. cerevisiae deletion strains, locus YOR231W, strain MKK1, hits give low values 1.02 | S. cerevisiae deletion strains, locus YOR316C, strain cot1, hits give low values 1.03 | S. cerevisiae deletion strains, locus YPL055C, strain LGE1, hits give low values 0.997 | S. cerevisiae deletion strains, locus YPL241C, strain CIN2, hits give low values 1 | S. cerevisiae deletion strains, locus YPL256C, strain CLN2, hits give low values 1.07 | S. cerevisiae deletion strains, locus YPR119W, strain clb2, hits give low values 1.01 | S. cerevisiae deletion strains, locus YPR141C, strain kar3, hits give low values 1.01 | S. cerevisiae deletion strains, locus YPR163C, strain tif3, hits give low values 1.01 | S. cerevisiae deletion strains, locus YPR167C, strain met16, hits give low values 1.03 | S. cerevisiae deletion strains, strain wtn01, hits give low values 1.04 | S. cerevisiae strains, strain wild type, hits give low values 1.01

From PubChem BioAssay AID1159580 (chemical genetic matrix, 2015)
